Screening results from PubChem BioAssay.
The list is not random: actives were taken first. Their share in the collection is about 4.3%.
MITF TRPM1 HTS: activators of MITF-driven TRPM1 promoter reporter, primary screen, cell-based, SK-MEL-5, luciferase, single point. SK-MEL-5 TRPM1-promoter luciferase, 24 h; % of positive control, neutral wells = 0. activation, % at 12.5 µM. 300,000 compounds, 0.75% hits. AID 588334, 2011;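 active = mean activation of at least 80% with every replicate also reaching 80%; inconclusive = mean reaches 80% but some replicate falls short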
HSF1 inhib: HSF1 inhibitors in luciferase reporter cells, primary screen, cell-based, NIH3T3, luminescence; NIH3T3-HGL HSE-luciferase, MG132-induced, luminescence 8 h; hits give low values; AID 2098, 2009; activity change, negative = inhibition, % at 7.5 µM (by protocol); 300,000 compounds, 0.77% hits;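 active = more than half of replicate wells show activity change below -50%, luminescence cut by over half; inconclusive = some wells, but at most half, below -50%; inactive = no replicate well below -50%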;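 also: luciferase reports HSF-1 transcriptional activity via heat shock element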
Wnt act: Wnt/beta-catenin pathway activators, primary screen, cell-based, plate reader, single point | Wnt/beta-catenin reporter cell assay, activator | activation, % at 9.35 µM | 300,000 compounds, 1.2% hits; in the data active = activation above about 30%, passing the limit was not always enough; inconclusive = no clear call, values can overlap the other calls
HSF-1 act: HSF-1 activators, primary screen, NIH3T3-HGL cells, MG132 stress, luminescence, single point. NIH3T3-HGL HSF-1 luciferase reporter, 8 h; 100% = twice DMSO control signal. activation, % at 9 µM. 300,000 compounds, 1.7% hits. AID 504408, 2011;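 active = mean replicate activation of at least 50% with a set share of replicates each reaching 50%; inconclusive = only one of those two conditions met; inactive = mean below 50% and too few replicates reaching it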
esBAF inh: Bmi1 luciferase reporter increase in mESCs, primary screen, esBAF inhibitor project, mouse ES cells, Bmi1 luciferase knock-in, single point. AID 602393, 2012. 350,000 compounds, 2% hits. 24 h; 100% = twice the neutral-well signal. reporter increase, % at 12.5 µM; in the data active = activation above about 40%; inconclusive = no clear call, values can overlap the other calls;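 also: a rise in the Bmi1 reporter signal indicates esBAF inhibition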
SMARCA2 activ: SMARCA2 (BRM) function activators, primary screen, cell-based, luminescence, high throughput | MG213 cells, MMTV-luciferase reporter, dexamethasone, overnight | activation, % at 9.1 µM | 370,000 compounds, 1% hits | AID 652017, 2013; in the data active = activation above about 7.8%
SMARCA2 conf: SMARCA2 (BRM) function activators, confirmation, cell-based, luminescence, triplicate | MG213 cells, MMTV-luciferase with dexamethasone, overnight; MG213 cells expressing E1A, Rb sequestered; DMSO wells 0%, reference activator 100% | AID 652260, 2013 | 3,500 compounds, 30% hits | shares compounds with SMARCA2 activ | activation, % at 9.1 µM;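 active = activation above its plate's cutoff, the mean activation of tested wells plus 3 SD, cut at about 7.9% in these data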
VP16 Luc act: GAL4-VP16 luciferase reporter activation, counter-screen for SMARCA2 (BRM) activator project, cell-based, pG5luc, luminescence, high throughput; HEK293 GAL4-VP16 pG5luc reporter; scaled: DMSO wells 0%, SAHA wells 100%; shares compounds with SMARCA2 activ; activation, % at 9.1 µM; 3,500 compounds, 41% hits;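 active = activation above the solvent-only control well mean plus 3 SD, averaged across control plates, cut at about 5.2% in these data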
Each line names hits and unclear results; the compound was inactive in the other large screens (follow-up assays come after a bar, where shown).

CN(C(=O)c1cc(-c2ccccc2)on1)C1CCCCC1	MITF TRPM1 HTS 174, Wnt act 34, esBAF inh 51, SMARCA2 activ 9.1 | SMARCA2 conf 11 | VP16 Luc act 9.3
Clc1ccc(OCCSc2ncccn2)c2ccccc12	none
CC1=[N+]([O-])C(C)(C)C(c2ccc(Br)cc2)=[N+]1[O-]	SMARCA2 activ 12 (no result: esBAF inh) | SMARCA2 conf inactive | VP16 Luc act inactive
CO[C@H]1CN(C)C(=O)c2cc(NC(C)=O)ccc2OC[C@@H](C)N(CCc2ccccc2)C[C@H]1C	none (no result: MITF TRPM1 HTS, HSF1 inhib, Wnt act, HSF-1 act, SMARCA2 activ)
O=C(Nc1cccc(Cl)c1)Nc1cccc(C(=O)O)c1	SMARCA2 activ 14 (no result: MITF TRPM1 HTS, esBAF inh) | SMARCA2 conf 7.9 | VP16 Luc act inactive
CO[C@H]1CN(C)C(=O)c2ccc(NC(=O)C3CCCCC3)cc2OC[C@@H](C)N(Cc2nccs2)C[C@H]1C	none (no result: MITF TRPM1 HTS, HSF1 inhib, Wnt act, HSF-1 act, SMARCA2 activ)
CCCS(=O)(=O)NC(=O)C1(C)CCCN(C(=O)c2ccccc2C(F)(F)F)C1 (stereo unspecified)	SMARCA2 activ 8.1 (no result: MITF TRPM1 HTS, HSF1 inhib, HSF-1 act) | SMARCA2 conf inactive | VP16 Luc act inactive
Nc1nc2n[nH]nc2c(=O)[nH]1	esBAF inh 103, SMARCA2 activ 14 | SMARCA2 conf 22 | VP16 Luc act inactive
CC(C)C[C@@H](CSc1ccc(Br)cc1)N1CCN(C)CCC1=O	MITF TRPM1 HTS 81, esBAF inh 44, SMARCA2 activ 8.2 | SMARCA2 conf 9.0 | VP16 Luc act 9.2
Cc1ccc(O)c(NC(=O)c2noc(C(C)C)c2[N+](=O)[O-])c1	HSF-1 act 73, SMARCA2 activ 9.0 (no result: esBAF inh) | SMARCA2 conf inactive | VP16 Luc act inactive
CCOC(=O)C1=NN(c2ccc(F)cc2)C2=NC(C)=C(C(=O)OC)C(c3cccs3)N12 (stereo unspecified)	SMARCA2 activ 8.8 (no result: MITF TRPM1 HTS) | SMARCA2 conf inactive | VP16 Luc act inactive
CCN(CC)c1ccc2cc(C(C)=O)c(=O)oc2c1	none (no result: esBAF inh)
C[C@H]1CN([C@@H](C)CO)C(=O)c2cc(NC(=O)Cc3ccccc3)ccc2O[C@@H]1CN(C)Cc1ccccc1	none (no result: MITF TRPM1 HTS, HSF1 inhib, Wnt act, HSF-1 act, SMARCA2 activ)
CCc1ccc(-n2nc3cc(C)c(N)cc3n2)cc1	SMARCA2 activ 11 | SMARCA2 conf inactive | VP16 Luc act 13
COc1ccc(S(=O)(=O)N(C)C[C@H]2OCCCC[C@H](C)Oc3ccc(NC(=O)CCC(F)(F)F)cc3C(=O)N([C@H](C)CO)C[C@@H]2C)cc1	none (no result: MITF TRPM1 HTS, HSF1 inhib, Wnt act, HSF-1 act, SMARCA2 activ)
O=C(NCc1ccccc1)C(=O)Nc1cccc(C(=O)O)c1	SMARCA2 activ 13 | SMARCA2 conf 10 | VP16 Luc act 11
CS(=O)(=O)Nc1ccc2c(c1)[C@@H]1C[C@H](CC(=O)NCc3cccnc3)O[C@@H](CO)[C@@H]1O2	none (no result: MITF TRPM1 HTS, HSF1 inhib, Wnt act, HSF-1 act, SMARCA2 activ)
COc1cccc(C(=O)Nc2ccc3ccccc3c2)c1	none (no result: MITF TRPM1 HTS)
CN(C)C(=O)CCc1ccc2c3c([nH]c2c1)[C@]1(CCC2CCCC2)[C@@H](C(=O)N2CCOCC2)C[C@H](CC(=O)NCCc2ccccn2)C(=O)N1CC3	SMARCA2 activ 8.0 (no result: HSF1 inhib, HSF-1 act) | SMARCA2 conf inactive | VP16 Luc act inactive
Cn1c(N)c(C(=O)/C=C/c2ccccc2)c(=O)[nH]c1=O	SMARCA2 activ 12 (no result: esBAF inh) | SMARCA2 conf inactive | VP16 Luc act 9.4
c1cc2ccc3ccc(-n4cnnn4)c4ccc(c1)c2c34	SMARCA2 activ 8.7 (no result: esBAF inh) | SMARCA2 conf inactive | VP16 Luc act inactive
CCc1nnc2n1N=C(c1ccc(-c3cc(Cl)ccc3Cl)o1)CS2	SMARCA2 activ 8.9 (no result: Wnt act) | SMARCA2 conf inactive | VP16 Luc act inactive
CCOC(=O)C1=C(C)N=c2s/c(=C/c3ccc(OCC(=O)O)cc3)c(=O)n2C1c1cc(OC)c(OC)c(OC)c1 (stereo unspecified)	SMARCA2 activ 9.1 | SMARCA2 conf inactive | VP16 Luc act inactive
Cc1ccc(S(=O)(=O)Oc2ccc(N3C(=O)C4C5CCC(C5)C4C3=O)cc2)cc1 (stereo unspecified)	none (no result: esBAF inh)
O=C(NC(=S)Nc1ccccc1O)c1ccc(-c2ccc(Cl)cc2)o1	none (no result: Wnt act)
CN1C(=O)c2cc(NC(=O)NC3CCCC3)ccc2OC[C@@H]2O[C@@H](CC(=O)NC3CCC3)CC[C@@H]21	none (no result: MITF TRPM1 HTS, HSF1 inhib, Wnt act, HSF-1 act, SMARCA2 activ)
O=C(OCc1cccc(F)c1)c1ccc2c(c1)-c1ccccc1C2=O	none
COc1cccc(N=Nc2c(N)[nH][nH]c2=O)c1	none (no result: esBAF inh)
COc1ccc2[nH]c(=O)c(CNc3ccccc3OC)cc2c1	none
CN(C)CCCNc1cc(C(C)(C)C)nc2c(-c3ccccc3)cnn12	Wnt act 43, SMARCA2 activ 9.3 (no result: MITF TRPM1 HTS, esBAF inh) | SMARCA2 conf inactive | VP16 Luc act 6.7
Cc1nc2cc(NC(=O)N3c4ccccc4CC3C)ccc2o1 (stereo unspecified)	SMARCA2 activ 9.6 | SMARCA2 conf 14 | VP16 Luc act 13
CC1Cc2ccccc2N1S(=O)(=O)c1cccc(C(=O)c2nccn2C)c1 (stereo unspecified)	SMARCA2 activ 8.6 | SMARCA2 conf inactive | VP16 Luc act inactive
COc1ccc(OCc2cc(C(=O)N(C)Cc3cnccn3)no2)c(Cl)c1	none (no result: esBAF inh)
O=C(NC(=S)NCC1CCCO1)c1ccccc1 (stereo unspecified)	none
C[C@H](O)C#Cc1cnc2c(c1)C(=O)N([C@@H](C)CO)C[C@H](C)[C@@H](CN(C)C(=O)c1ccc(F)cc1)O2	none (no result: MITF TRPM1 HTS, HSF1 inhib, Wnt act, HSF-1 act, SMARCA2 activ)
O=[N+]([O-])c1cccc(-c2ccc(/C=N/Nc3nc(N4CCCCC4)nc(N4CCCCC4)n3)o2)c1	SMARCA2 activ 8.9 (no result: esBAF inh) | SMARCA2 conf inactive | VP16 Luc act inactive
CCOC(=O)c1nn(-c2ccc(Cl)cc2)c2nnc(Cc3ccccc3)c(=O)n12	Wnt act inconclusive, SMARCA2 activ 12 (no result: esBAF inh) | SMARCA2 conf inactive | VP16 Luc act inactive
C[C@@H]1CN([C@@H](C)CO)C(=O)c2cc(NC(=O)NC3CCCCC3)ccc2O[C@@H](C)CCCCO[C@@H]1CN(C)C(=O)CCCN(C)C	none (no result: MITF TRPM1 HTS, HSF1 inhib, Wnt act, HSF-1 act, SMARCA2 activ)
